PubChem BioAssay (EPA / NIEHS)
Values joined by “and” are separate entries in the source; they are usually repeats but may differ in a detail not shown here. Equal values may be shown once. Records with an inconclusive call do not appear. A structure can be active in one record and inactive in another. Active and inactive are the calls of the source. The calls were made as follows, unless noted: active = hit-call score of the fitted dose curve at least 0.9, where 1 is the maximum; inactive = score below 0.9.

Tests used:
[1] = read-out: Tumor necrosis factor (Homo sapiens) (UniProt P01375); assay: BSK_BT_xTNFa: BioMAP Diversity Plus: BT Assay for Tumor necrosis factor alpha (TNF-alpha) Biomarker Activity (AID 2284230); conditions: primary human B cells with PBMC
In short: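 Human primary co-culture of B cells and peripheral blood mononuclear cells; TNF-alpha in supernatant, 24 h post-dose, Luminex multiplex; DMSO = baseline.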

[2] = read-out: Vascular cell adhesion molecule 1 (VCAM1), VCAM1 (gene 7412); assay: BSK_MyoF_VCAM1: BioMAP Diversity Plus: MyoF Assay for Vascular cell adhesion molecule 1 (VCAM1) Biomarker Activity (AID 2284231); conditions: primary human lung fibroblasts
In short: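 Primary human lung fibroblasts (BioMAP MyoF system) dosed with chemical, VCAM-1 measured by ELISA 24 hours later. Fitted in the positive direction against DMSO; parallel SRB staining assessed cytotoxicity.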

[3] = read-out: Collagen III, COL3A1 (gene 1281); assay: BSK_MyoF_CollagenIII: BioMAP Diversity Plus: MyoF Assay for Collagen III Biomarker Activity (AID 2284239); conditions: primary human lung fibroblasts
In short: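 Primary human lung fibroblasts (BioMAP MyoF system) exposed 24 h. Collagen III measured by ELISA; positive-direction fit relative to DMSO.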

[4] = read-out: Interleukin 17F (IL17F), IL17F (gene 112744); assay: BSK_BT_xIL17F: BioMAP Diversity Plus: BT Assay for Interleukin 17F (IL17F) Biomarker Activity (AID 2284243); conditions: primary human B cells with PBMC
In short: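 Human PBMC co-cultured with B cells, compound exposure 24 h; secreted IL-17F quantified by Luminex xMAP, referenced to DMSO control. PBMC viability measured in parallel by Alamar Blue reduction.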

[5] = read-out: Actin alpha 1 (ACTA1), ACTA1 (gene 58); assay: BSK_MyoF_ACTA1: BioMAP Diversity Plus: MyoF Assay for Actin alpha 1 (ACTA1) Biomarker Activity (AID 2284244); conditions: primary human lung fibroblasts
In short: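 Human lung fibroblasts (MyoF system) dosed with test chemical for 24 h; α-SMA measured by ELISA. Gain of signal fitted relative to DMSO negative control as baseline.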

[6] = read-out: Interleukin 2 (IL2), IL2 (gene 3558); assay: BSK_BT_xIL2: BioMAP Diversity Plus: BT Assay for Interleukin 2 (IL2) Biomarker Activity (AID 2284245); conditions: primary human B cells with PBMC
In short: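 Human B cells co-cultured with PBMC, exposed to test chemical for 24 h. Secreted IL-2 quantified by Luminex xMAP bead immunoassay; activity fitted in the positive direction relative to DMSO vehicle baseline.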

[7] = read-out: Basic fibroblast growth factor (bFGF), FGF2 (gene 2247); assay: BSK_MyoF_bFGF: BioMAP Diversity Plus: MyoF Assay for Basic fibroblast growth factor (bFGF) Biomarker Activity (AID 2284246); conditions: primary human lung fibroblasts
In short: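 Human lung fibroblasts were dosed with chemicals and bFGF was quantified by ELISA 24 h later. Activity was fitted in the gain-of-signal direction relative to DMSO as negative control and baseline. Parallel SRB total-protein staining tracked overt cytotoxicity.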

[8] = read-out: Collagen IV, COL4A1 (gene 1282); assay: BSK_MyoF_CollagenIV: BioMAP Diversity Plus: MyoF Assay for Collagen IV Biomarker Activity (AID 2284247); conditions: primary human lung fibroblasts
In short: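 Primary human lung fibroblasts were exposed to test chemicals and sampled 24 h after dosing. Collagen IV levels were measured by ELISA and fitted in the positive direction against DMSO as negative control and baseline.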

[9] = UKN4_HCS_LUHMES_cell_viability: Viability Assessment in the University of Konstanz (UKN) Leist Lab Neurite Outgrowth Assay in human LUHMES cells (UKN4) (AID 2284232)
In short: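 LUHMES cells differentiated 2 days, replated without cAMP/GDNF, then exposed to compounds for 24 h from attachment. Viability read by high-content fluorescence imaging after 30 min live-staining with H-33342 and calcein-AM; bidirectional fit relative to DMSO baseline.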

[10] = UKN2_HCS_IMR90_cell_viability: Viability Assessment in the University of Konstanz (UKN) Leist Lab Neural Crest Cell Migration Assay in human induced IMR90 Pluripotent Stem Cells (UKN2) (AID 2284233);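 also: viability of neural crest cells differentiated from IMR90 iPSC measured by calcein-AM fluorescence imaging; cells exposed to compound for 24 h after a 24 h migration phase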
In short: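 Neural crest cells derived from IMR90 iPSC migrate into a stopper-free zone for 24 h in EGF/FGF medium, then are exposed to compound for 24 h. Viability assessed by calcein-AM and Hoechst staining with high-content imaging, fitted bidirectionally versus DMSO.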

[11] = CCTE_Mundy_HCI_Cortical_NOG_NeuronCount: CCTE's Neurite Outgrowth Assay in rat cortical cells for Neuron Count, Mundy Lab (AID 2284236; active = hit-call score of the fitted dose curve at least 0.9, where 1 is the maximum;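 also: neurons counted by imaging betaIII-tubulin and Hoechst stained cortical cells; cells exposed to compound for about 48 hours before fixation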)
In short: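 Read-out: neuron number by high-content imaging of betaIII-tubulin (Alexa Fluor-488) and Hoechst-labelled rat primary cortical cells.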

[12] = CCTE_Mundy_HCI_Cortical_NOG_BPCount: CCTE's Neurite Outgrowth Assay in rat cortical cells for Branch Point Count, Mundy Lab (AID 2284237);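 also: branch points counted about two days after chemical exposure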
In short: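 Measured 50.33 h after dosing, this morphology endpoint uses rat primary cortical cultures labelled for betaIII-tubulin. Branch points are quantified by high-content imaging, with DMSO as negative control and baseline.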

[13] = CCTE_Mundy_HCI_hNP1_Casp3_7: CCTE's Caspase-Glo 3/7 Assay in human neuroprogenitor cells for Apoptosis, Mundy Lab (AID 2284240)
In short: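 Luminescent caspase-3/7 readout, 26.5 h post-dose, in human neural progenitor cells from WA09 embryonic stem cells. Cells grew 40–44 h at 37 °C, 5% CO2 before chemical addition. Activity analysed as signal increase over DMSO baseline.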

[14] = CCTE_Mundy_HCI_hNP1_CellTiter: CCTE's Cell Titer-Glo 2 Assay in human neuroprogenitor cells for Viability, Mundy Lab (AID 2284241; active = hit-call score of the fitted dose curve at least 0.9, where 1 is the maximum;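 also: a hit is a drop in ATP luminescence versus DMSO meaning reduced viability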)
In short: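 Viability read as luminescent ATP content (CellTiter-Glo, 30 min room temperature) twenty-four hours after dosing, relative to DMSO. Cells: WA09-derived hNP1 neuroprogenitors on poly-L-ornithine/laminin, plated 40 to 44 hours before chemical.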

[15] = CCTE_Mundy_HCI_Cortical_Synap_Neur_Matur_NeuronCount: CCTE's Synaptogenesis and Neurite Maturation Assay in rat cortical cells for Neuron Count, Mundy Lab (AID 2284242; active = hit-call score of the fitted dose curve at least 0.9, where 1 is the maximum;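 as to AC50: neuron number from Hoechst nuclei and MAP2 staining by high-content imaging; hits reduce neuron count versus DMSO baseline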)
In short: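 Rat primary cortical cells received AraC at DIV 5 to arrest glia, then were dosed with chemicals at DIV 7 through DIV 12. Fixed cells were stained for nuclei, MAP2 and synaptophysin, and neurons were counted by high-content imaging relative to DMSO.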

[16] = read-out: Monokine induced gamma interferon (MIG), CXCL9 (gene 4283); assay: BSK_KF3CT_MIG: BioMAP Diversity Plus: KF3CT Assay for Monokine induced gamma interferon (MIG) Biomarker Activity (AID 2284248); conditions: primary human keratinocytes with fibroblasts
In short: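 Human keratinocyte–foreskin fibroblast co-culture; MIG measured by ELISA 24 h after chemical dosing, fitted upward versus DMSO. Cytotoxicity was assessed in parallel cultures by SRB total-protein staining read at 560 nm.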

[17] = read-out: Collagen I, COL1A1 (gene 1277); assay: BSK_hDFCGF_CollagenI: BioMAP Diversity Plus: hDFCGF Assay for Collagen I Biomarker Activity (AID 2284250); conditions: primary human foreskin fibroblasts
In short: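 Primary human foreskin fibroblasts (hDFCGF system) exposed to chemical for 24 h; Collagen I measured by ELISA. Activity fitted in the positive direction relative to DMSO baseline, with SRB total-protein staining in parallel cultures for overt cytotoxicity.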

[18] = TAMU_HCS_1.5hr_SingleDonor1434_Cytotoxicity: Cytotoxicity Assessment using High-content Screening (HCS) Fluorescent Imaging for the Texas A&M University (TAMU) 1.5-hr Human Induced Pluripotent Stem Cell (iPSC)-derived Cardiotoxicity Assay (AID 2284234; active = hit-call score of the fitted dose curve at least 0.9, where 1 is the maximum)
In short: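 Human iPSC-derived cardiomyocytes dosed at 0.2, 1, 10, 100 uM final (0.5% DMSO) for 90 min at 37 C. Hoechst 33342-stained nuclei counted by 10x high-content imaging; POD is EC10, a 10% drop in total cell count versus DMSO.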

[19] = TAMU_PeakParms_SingleDonor1434_QT: Texas A&M University (TAMU) 1.5-hr Human Induced Pluripotent Stem Cell (iPSC)-derived Cardiomyocytes Calcium (Ca+2) Flux Assay for Cardiotoxicity: QT (decay-rise ratio) (AID 2284235; active = hit-call score of the fitted dose curve at least 0.9, where 1 is the maximum)
In short: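 iPSC-derived cardiomyocytes (single donor 1434) dosed at 0.2, 1, 10, 100 uM final in 0.5% DMSO, 90 min at 37C. Ca2+ flux fluorescence decay/rise ratio; EC05 (5% increase versus DMSO) as POD, excluding beat-arrest and severe-notch data.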

[20] = read-out: Vascular cell adhesion molecule 1 (VCAM1), VCAM1 (gene 7412); assay: BSK_BF4T_VCAM1: BioMAP Diversity Plus: BF4T Assay for Vascular cell adhesion molecule 1 (VCAM1) Biomarker Activity (AID 2284249); conditions: primary human bronchial epithelial cells with fibroblasts
In short: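 Human bronchial epithelial cell and dermal fibroblast co-culture exposed 24 h. VCAM-1 measured by ELISA; parallel SRB total-protein staining for cytotoxicity. Fitted in positive direction relative to DMSO.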

Measured: AC50

Chain of Tumor necrosis factor (Homo sapiens) (P01375 whole entry, looked up): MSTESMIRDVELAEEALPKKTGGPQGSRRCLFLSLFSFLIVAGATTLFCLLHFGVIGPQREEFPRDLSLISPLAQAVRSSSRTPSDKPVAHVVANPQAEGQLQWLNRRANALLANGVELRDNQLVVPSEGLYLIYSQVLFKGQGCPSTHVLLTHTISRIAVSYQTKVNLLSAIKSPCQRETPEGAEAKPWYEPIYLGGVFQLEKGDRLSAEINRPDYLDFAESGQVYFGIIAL

BrCCBr
inactive: [1] | [2] | [3] | [4] | [5] | [6] | [7] | [8]

Oc1c(I)cc(I)cc1I
inactive: [1] | [4] | [6] | [7]
active: [2] 8.17 µM | [3] 3.97 µM | [5] 20 µM | [8] 4.34 µM

C=C(C)C(=O)[O][Sn]([CH2]CCC)([CH2]CCC)[CH2]CCC
active: [9] 0.181 µM | [10] 0.272 µM | [11] 0.0826 µM | [12] 0.0846 µM | [13] 2.77 µM | [14] 0.335 µM | [15] 54.7 nM

CC(=O)OC(c1ccccc1)C(Cl)(Cl)Cl (stereo not drawn)
inactive: [16] | [17]

O=Cc1cccc(Oc2ccccc2)c1
inactive: [1] | [2] | [3] | [4] | [5] | [6] | [7] | [8]

COC(=O)c1sccc1S(=O)(=O)NC(=O)Nc1nc(C)nc(OC)n1
inactive: [1] | [2] | [3] | [4] | [5] | [6] | [7] | [8]

CCNc1nc(NC(C)(C)C)nc(SC)n1
inactive: [3] | [5] | [6] | [7] | [8]
active: [1] 20 µM | [2] 20 µM | [4] 20 µM

CCCCCCCCC(=O)NCc1ccc(O)c(OC)c1
inactive: [1] | [2] | [3] | [4] | [5] | [6] | [7] | [8]

O=C1C2(Cl)C3(Cl)C4(Cl)C(Cl)(Cl)C5(Cl)C3(Cl)C1(Cl)C5(Cl)C24Cl (stereo not drawn)
inactive: [15]
active: [9] 7.53 µM | [10] 3.06 µM | [11] 15 µM | [12] 7.19 µM | [13] 20.1 µM | [14] 23.5 µM

COP(=S)(OC)Oc1ccc(Sc2ccc(OP(=S)(OC)OC)cc2)cc1
inactive: [1] | [2] | [4] | [6] | [7] | [8]
active: [3] 28.6 µM | [5] 27.4 µM

OCc1ccco1
active: [4] 9.51 µM
inactive: [1] | [2] | [3] | [5] | [6] | [7] | [8]

CC(=O)C(Cl)C(=O)N(C)C (stereo not drawn)
active: [1] 29.6 µM | [4] 28.8 µM | [6] 34.4 µM
inactive: [2] | [3] | [5] | [7] | [8]

COP(=O)(OC)O/C(=C\Cl)c1cc(Cl)c(Cl)cc1Cl
active: [11] 51.5 µM | [12] 31.1 µM and 23 µM | [13] 12.4 µM and 70.3 µM | [14] 23.3 µM and 89 µM | [15] 51500 nM
inactive: [10] | [11] | [15]

COC(=O)Cc1ccccc1
inactive: [16] | [17]

CCSC(C)CC1CC(=O)C(C(CC)=NOC/C=C/Cl)=C(O)C1 (stereo not drawn)
inactive: [1] | [2] | [3] | [4] | [5] | [6] | [7] | [8]

CC(C)(C)c1cc(O)ccc1O
inactive: [19]
active: [18] 50 µM

CCCCC(CC)CO[N+](=O)[O-] (stereo not drawn)
inactive: [1] | [2] | [3] | [4] | [5] | [6] | [7] | [8]

CCOP(=S)(OCC)Oc1nc(Cl)c(Cl)cc1Cl
inactive: [10] | [18]
active: [9] 231 µM | [11] 9.92 µM and 75.5 µM | [12] 29.8 µM | [13] 7.91 µM and 89.6 µM | [14] 35.5 µM | [15] 82.7 µM and 26.6 µM

Oc1cccc2cccnc12
inactive: [18] | [19]

O=C(O)CCC(F)(C(F)(F)F)C(F)(F)F
inactive: [1] | [2] | [3] | [4] | [5] | [6] | [7] | [8] | [16] | [20] | [17]

Nc1ccc(-c2ccc(N)c(Cl)c2)cc1Cl
inactive: [5] | [7] | [8]
active: [1] 20 µM | [2] 20 µM | [3] 3.17 µM | [4] 20 µM | [6] 32.4 µM

O=C(O)C(F)(F)C(F)(F)C(F)(F)C(F)(F)C(F)(F)C(F)(F)C(F)(F)C(F)(F)C(F)(F)C(F)(F)F
active: [2] 4.85 µM and 4.92 µM | [3] 2.59 µM and 2.58 µM | [5] 2.74 µM and 2.55 µM | [7] 5.14 µM and 6.09 µM | [8] 816 nM and 843 nM | [16] 6.52 µM and 5.48 µM | [20] 4.89 µM and 5.89 µM | [17] 3.39 µM
inactive: [1] | [4] | [6] | [17]

ClC1=C(Cl)[C@]2(Cl)[C@H]3[C@H]([C@H]4C=C[C@H]3C4)[C@@]1(Cl)C2(Cl)Cl
inactive: [6] | [7] | [8]
active: [1] 33.1 µM | [2] 3.97 µM | [3] 5.43 µM | [4] 27 µM | [5] 8.66 µM

CCOC(=O)/C=C(C)/C=C/C[C@@H](C)CCCC(C)C
active: [1] 30.6 µM | [2] 29.2 µM | [3] 30.6 µM | [4] 25.6 µM | [5] 29.6 µM | [6] 20 µM | [7] 32.5 µM | [8] 7.11 µM
